# The list is not random: actives were taken first. Their share in the collection is about 0.36%.
# Ba CapD inh: Bacillus anthracis CapD inhibitors, primary screen, biochemical, fluorescence intensity; CapD gamma-glutamyltranspeptidase (Bacillus anthracis Ames Ancestor); purified CapD enzyme, fluorescence intensity read-out; active compounds read low; z-score (test concentration not listed); 0.23% of 140,000 active; AID 492967, 2010; in the data active = z-score mostly below about -2.9, no sharp cut-off; inactive = mostly above about -1.9
# AID504770: growth inhibition of E. coli YBA685, primary screen, V. cholerae RctB inhibitors; E. coli YBA685 rctB-dependent plasmid, OD600 growth, 3 h; active compounds read low; z-score (no concentration beside the values); 0.27% of 130,000 active; AID 504770, 2011; in the data active = z-score below about -2, passing the limit was not always enough
# Active calls of the source: *; nt = no result shown.
SMILES,Ba CapD inh,AID504770
CC(C)(C)c1ccc(-c2nnnn2-c2ccccc2)cc1,-0.18,-0.25
Cc1ccnc(Cl)c1N,nt,1.4
O=C(/C=C/c1ccco1)/C=C/c1ccco1,0.035,-0.85
O=C(O)CNC(=O)c1ccc(F)cc1,nt,-1.3
COC(=O)c1cccc(NC(=O)/C(=C\c2ccc3c(c2)OCO3)NC(=O)c2ccc(Br)cc2)c1,-0.11,nt
CCCCC1(C)OC(=O)C(=Cc2ccc(Br)o2)C(=O)O1 (stereo not given),-4.4*,-0.35
O=C(Nc1nccs1)C1CCN(S(=O)(=O)c2cccnc2)CC1,-0.38,-0.75
O=C1C=CC(=O)N1c1cccc(Cl)c1,-0.07,-4*
O=c1cc(CSc2ncccn2)c2cc3c(cc2o1)CCC3,nt,-0.15
Cn1cccc1/C=C1\SC(=S)NC1=O,-4.3*,0.2
O=C(O)/C=C/c1ccc2c(c1)OC(F)(F)O2,-0.27,nt
CC[n+]1c(/C=C/Nc2ccccc2)sc2ccccc21,-4.9*,1.2
CCOC(=O)C1=NN(c2cccc(Cl)c2)C2(S1)c1ccccc1C(c1cc(C)ccc1C)=NN2c1ccccc1 (stereo not given),-0.18,nt
COc1cccc(C(=O)NCCc2cc3c(C)ccc(C)c3[nH]c2=O)c1OC,0.56,-0.8
NCC(=O)Nc1ccc(Br)cc1,-0.18,-1.1
C=CCN(CC=C)C(=O)C[n+]1ccc(C(N)=O)cc1,0,-4*
Cc1cccc(Cn2nc(C)c(NC(=O)c3ccncc3)c2C)c1,-0.13,0.45
O=C(NN1S(=O)(=O)c2ccccc2S1(=O)=O)c1nsnc1NCCCl,-6.3*,nt
c1ccc(CC(NCc2c[nH]c3ccccc23)c2ccccc2)cc1 (stereo not given),-0.08,-3.1*
CC(=N\O)/C(=N\O)c1cccs1,0.73,0.6
C=C(C)Cn1c(SCC(=O)N/N=C/c2ccc(OC)cc2)nc2ccccc2c1=O,-0.43,1.4
FC(F)(F)c1cc(C(F)(F)F)c2c(n1)[nH]c1ccccc12,nt,0.3
COc1ccc(SCCC(=O)NCc2ccncc2)cc1,-2.1*,-0.75
CC(N=CC1=C(O)CNC1=O)c1ccccc1 (stereo not given),-0.04,0.25
O=C(O)c1c(F)cccc1I,-2.9*,-0.8
SMILES,Ba CapD inh,AID504770
Cc1ccccc1N1C(=O)C=CC1=O,nt,0.9
CCSc1ccc(SC#N)s1,nt,-5.2*
COc1ccc(-n2ncc3c(Nc4ccc(C)c(C)c4)ncnc32)cc1,-0.15,nt
CC(C)(C)C1(C)OC(=O)C(=Cc2ccccc2Cl)C(=O)O1 (stereo not given),-0.36,-0.55
Cc1nc(Cc2nnc(SCC(=O)NCC34CC5CC(CC(C5)C3)C4)o2)cs1,nt,-2.8*
NC(=O)N/N=C/c1ccc([N+](=O)[O-])o1,0.18,-3.5*
COc1cc(/C=C2\SC(=S)N(C(C(=O)O)C(C)C)C2=O)cc(OC)c1O (stereo not given),-0.36,0.45
O=C1c2ccccc2-c2onc3ccc(Oc4ccccc4)c1c23,-0.92,nt
CSC(SC)=C(C#N)C(=O)c1ccccc1Cl,-4.7*,-1.2
CCOC(=O)c1c(N2C(=O)CCC2=O)sc2c1CCCC2,1.7,0.9
COc1ccc(N(C(=O)c2ccncc2)S(=O)(=O)c2ccc(OC)c(OC)c2)cc1,-5.6*,1.6
OC(OCc1ccc(C(O)(C(F)(F)F)C(F)(F)F)o1)(C(F)(F)F)C(F)(F)F,0.12,-0.15
Cc1cc2cc(N(C(=O)c3ccc(S(C)(=O)=O)cc3)C3CCN(Cc4ccccc4)CC3)ccc2[nH]1,-0.31,nt
CCN1/C(=C\C(=O)C2CC2)Sc2ccccc21,nt,0.05
Cc1cc(C(=O)Nc2cccnc2)no1,-2.4,-1.8
O=C(CCS(=O)(=O)c1cccs1)NC1CCCc2ccccc21 (stereo not given),0.3,1.2
Cn1c(=O)sn(-c2ccccc2)c1=O,1.1,-5.2*
CCCn1c(N)c(C(=O)CN(C)Cc2ccccc2)c(=O)[nH]c1=O,nt,0.1
O=C1c2ccccc2C(=O)N1Cc1cc(=O)n2ccsc2n1,nt,-0.45
O=[N+]([O-])c1cc(Cl)c(-n2cccc2)cc1SCc1ccc(Cl)cc1Cl,-0.34,nt
O=C(/C=C/c1ccco1)C1(O)CCCCC1,-5.6*,0.15
Cc1ccc2nc(NCc3ccccc3)[nH]c2c1,-0.35,-2.2*
N#Cc1cc(-c2ccccc2C(F)(F)F)no1,nt,-2.6*
CC(c1ccccc1)N1CSC(=S)N(C(C)c2ccccc2)C1 (stereo not given),0,nt
CCOC(=O)C1=C(CSc2nnc(-c3cccs3)n2-c2ccccc2)NC(=O)NC1C (stereo not given),nt,-2.5*
NS(=O)(=O)c1ccc(C(=O)N/N=C/c2ccc([N+](=O)[O-])o2)cc1,-3.1,nt

# Screening data deposited in PubChem BioAssay by ICCB-Longwood Screening Facility, Harvard Medical School.
